# In PubChem BioAssay AID1053143 (Broad Institute, 2014):
# About 120 (3.5%) of roughly 3,400 compounds were called active. How the calls were made is not given here. A selection follows. Results with a measured potency or affinity are listed apart.
# Experiment: viability loss in HepG2 hepatoma cells – cell-based, ATP luminescence, cherry-pick, activator set 2, cytotoxicity control, dose response (AID 1053143)
# Conditions: CellTiter-Glo ATP luminescence, 72 h; series mostly up to 26 µM; activity change, negative = cytotoxicity: at the top concentration
row,SMILES,"activity change, negative = cytotoxicity"
1,COC(=O)CSc1nc2ccccc2c(=O)n1C,12.1% (inactive)
2,COc1cc(CO)ccc1OCc1ccc(Cl)nc1,-13.2% [at 12 µM] (inactive)
3,Clc1ccccc1OCc1nc(-c2ccccn2)no1,-14.1% (inactive)
4,Cn1c(SCC(=O)c2ccccc2)nnc1-c1ccco1,0.181% (inactive)
5,Cc1cc(C(=O)COC(=O)c2cccc(S(=O)(=O)N(C)C)c2)c(C)n1CC1CCCO1 (centres undefined),-5.36% (inactive)
6,CC(C)Oc1ccc(C(=O)OCC(=O)c2ccc[nH]2)cc1,-11.4% (inactive)
7,COC(=O)CSC(C(=O)Nc1ccc(C)c(C)c1)c1ccccc1 (centres undefined),-18% (inactive)
8,CCCc1nc2c3ccccc3ccn2c1Cc1ccccc1,-13.7% (inactive)
9,COc1ccc2[nH]c3c(=O)n(CCc4ccccc4)cnc3c2c1,-10.2% (inactive)
10,Nc1ccc(C(=O)OCCc2ccccc2)cc1,-19% (inactive)
11,O=C(Nc1ccc(Cl)cn1)c1ccc2nccnc2c1,-14.3% (inactive)
12,O=C(Nc1ccc(Cl)cn1)c1ccccc1F,-11.4% (inactive)
13,OCC1OC(n2ccc3c(SCc4ccccc4)ncnc32)C(O)C1O (centres undefined),-7.9% [at 6 µM] (inactive)
14,Cc1cc(N2CCOCC2)nc2cc(O)ccc12,1.65% (inactive)
15,O=C1c2ccccc2NC(c2ccc(-c3cccs3)o2)N1O (centres undefined),-8.51% (inactive)
16,c1cnc(SCCCOc2ccc3ccccc3c2)nc1,-7.21% (inactive)
17,Cc1ccc(NC(=O)CCC(=O)c2cccs2)cc1,0.275% (inactive)
18,C=CCNc1nc(-c2ccc3c(c2)OCCO3)cs1,-18.3% (inactive)
19,O=c1oc(CCCO)cc2ccc(/C=C/c3cccc([N+](=O)[O-])c3)cc12,9.18% (inactive)
20,CN1CCCN(C(=O)c2cc(-c3cccc4ccccc34)nc3ccccc23)CC1,-16.5% (inactive)
21,COc1ccc(NC(=O)c2cc(-c3ccco3)on2)cc1,2.5% (inactive)
22,O=C(Nc1ccc(F)c(Cl)c1)c1cc(-c2ccco2)on1,15.2% (inactive)
23,O=C(Nc1cccnc1Cl)c1cc(-c2ccco2)on1,5.57% (inactive)
24,CC(C)c1cc(C(=O)NCCc2ccccc2)no1,-19.3% (inactive)
25,COc1ccc2cc(-c3ccccc3)c(=O)oc2c1,-12.2% (inactive)

row,SMILES,"activity change, negative = cytotoxicity"
1,Cc1ccc(C)c(OCc2cc(C(=O)N3CC[C@H](O)C3)no2)c1,-11.7% (inactive)
2,COC(=O)C1=C(N)Oc2c(oc(CO)cc2=O)C1c1ccc(F)cc1 (centres undefined),-12.3% (inactive)
3,Fc1ccc(SCCc2ccccn2)cc1,-10.7% (inactive)
4,CCOC(=O)C1CCN(C(=O)/C=C/c2ccccc2)CC1,-14.5% (inactive)
5,O=C(Nc1cccc(-c2ccc(N3CCOCC3)nn2)c1)c1cccc(Cl)c1,-6.34% (inactive)
6,CCOC(=O)C1CCN(C(=O)C(CC)c2ccccc2)CC1 (centres undefined),0.165% (inactive)
7,Cc1ccc(C(=O)Nc2cccc(-c3ccc(N4CCOCC4)nn3)c2)cc1,-19.4% [at 12 µM] (inactive)
8,Fc1ccc(/C=C/c2nnc(-c3cccs3)o2)cc1,-11.6% (inactive)
9,O=C(C=NNc1ccccc1)c1ccccc1,-23.1% (inactive)
10,CCC(C)C(=O)Nc1nnc(-c2cccs2)s1 (centres undefined),22.8% (inactive)
11,O=C(Nc1cccnc1Cl)c1cc2ccccc2o1,-5.8% (inactive)
12,O=C(Nc1ccc(Cl)cc1Cl)c1ccc2c(c1)OCCO2,0.31% (inactive)
13,O=C(Nc1ccccc1F)c1ccc2c(c1)OCO2,-28% (inactive)
14,O=C(Nc1cccnc1)c1ccc(Oc2ccccc2)cc1,-11.8% (inactive)
15,O=C(Nc1cccc([N+](=O)[O-])c1)c1ccc2c(c1)OCCO2,32.1% [at 12 µM] (inactive)
16,O=C(Nc1ncccc1O)c1ccc2ccccc2c1,-15.9% (inactive)
17,NC(=O)c1ccccc1NC(=O)c1ccc2c(c1)OCO2,-17% (inactive)
18,O=C(Nc1ncccc1Cl)c1cc2ccccc2o1,-1.87% (inactive)
19,CC(=O)Oc1ccc(Oc2ccc(-c3noc(C)n3)cc2)cc1,-9.53% (inactive)
20,CSc1nnc(NC(=O)c2ccc(S(=O)(=O)N(C)C)cc2)s1,-1.21% (inactive)
21,CN(C)c1ccc(-c2nnc(-c3cccs3)o2)cc1,-9.57% (inactive)
22,CCN(CC)C(=O)C1CCN(Cc2cn(C)nc2-c2ccc(Oc3ccccc3)cc2)CC1,4.7% (inactive)
23,COc1ccc(-c2[nH]ncc2CNC(C)c2ccccc2Cl)cc1F (centres undefined),-10.5% (inactive)
24,O=C(O)c1ccccc1-c1ccccc1C(=O)NNc1ccccc1,-11.9% (inactive)
25,O=C(N/N=C/c1ccc(N2CCOCC2)cc1)c1ccccn1,-21.9% (inactive)

row,SMILES,"activity change, negative = cytotoxicity"
1,O=C(COC(=O)c1ccc(F)c(S(=O)(=O)N2CCCCC2)c1)NCc1ccc(F)cc1,13.5% (inactive)
2,Oc1ccc(-c2csc(Nc3ccc4c(c3)OCO4)n2)c(O)c1,-4.71% (inactive)
3,Oc1ccc(-c2csc(Nc3ncccn3)n2)c(O)c1,0.686% (inactive)
4,O=C(/C=C\Nc1ccc2c(c1)OCO2)c1ccc2c(c1)OCO2,-15.2% (inactive)
5,Fc1ccccc1-c1nc(-c2ccccc2)no1,-10.7% (inactive)
6,Fc1ccccc1-c1nc(-c2ccncc2)no1,-9.69% (inactive)
7,S=C(c1ccc(-c2cccc(Cl)c2)o1)N1CCCCC1,-11.6% (inactive)
8,COc1ccc(/C=C/C(=O)c2ccc[nH]2)cc1OC,-6.18% (inactive)
9,Cc1ccc(Cc2c(-c3cccc(Cl)c3)nc3ccc(Br)cn23)cc1,2.45% (inactive)
10,COc1ccc(C2=NN(C(=O)c3ccccc3C(=O)O)C(c3ccccc3O)C2)cc1 (centres undefined),3.34% (inactive)
11,CC(=O)N1N=C(c2ccccc2)CC1c1cn(C)c2ccccc12 (centres undefined),38.2% (inactive)
12,O=c1oc2ccccc2cc1-c1nnc(NCc2ccco2)s1,-16.9% (inactive)
13,Cc1cc(OCc2cc(C(=O)N(C)C3CCOC3)no2)cc(C)c1Cl (centres undefined),-9.61% (inactive)
14,Nc1c(C(=O)Nc2ccc3c(c2)OCCO3)nnn1Cc1cccc(Cl)c1,-26.3% (inactive)
15,C(/CCc1ccccc1)=N\Nc1nc2ccccc2[nH]1,0.412% (inactive)
16,Oc1ccc(Br)cc1-c1cc(-c2ccccc2F)[nH]n1,-27.4% (inactive)
17,Oc1ccccc1-c1cc(-c2ccc(F)cc2)n[nH]1,-34.5% (inactive)
18,Cc1ccccc1-c1cc(-c2ccccc2O)n[nH]1,3.4% [at 12 µM] (inactive)
19,O=[N+]([O-])c1ccc2nc(-c3ccccc3[N+](=O)[O-])[nH]c2c1,-5.65% (inactive)
20,CC(C)(C)NC(=O)c1cccc(NC(=O)c2cccc(O)c2)c1,-6.98% (inactive)
21,CCC(=O)Nc1cc(NC(=O)CSc2ncc(-c3ccc(F)cc3)n2Cc2ccco2)ccc1C,-14.2% (inactive)
22,O=C(CSc1nncs1)NC(=O)Nc1ccc2c(c1)OCCO2,-4.21% (inactive)
23,Cc1ccc(NC(=O)c2cc(-c3cccs3)on2)cc1C,12.4% (inactive)
24,CC(C)NC(=O)c1cc(-c2cccs2)on1,-17.5% (inactive)
25,CCOC(=O)c1ccc(NC(=O)C2CC3CCC2C3)cc1 (centres undefined),-0.283% (inactive)

row,SMILES,"activity change, negative = cytotoxicity"
1,CCOc1ccc(C(=O)Nc2ccc3[nH]ncc3c2)cc1,-17.4% (inactive)
2,CCOc1ccc(C(=O)NC2CCCCCCC2)cc1,-19.9% [at 12 µM] (inactive)
3,O=C(Nc1ccc2ccccc2n1)c1ccccc1Cl,-20.5% (inactive)
4,Cn1c(CCNC(=O)c2ccco2)nc2cc(NC(=O)c3ccco3)ccc21,17% (inactive)
5,COc1ccc2nc(NC(=O)c3ccccc3O)sc2c1,-6.8% (inactive)
6,CN(C)S(=O)(=O)c1ccc2nc(NC(=O)c3cccnc3)sc2c1,-8.19% (inactive)
7,O=C(Nc1nc2ccc(F)cc2s1)c1cccs1,-9.76% (inactive)
8,Cc1ccc(C(=O)Nc2nc3ccc(Cl)cc3s2)o1,-14.4% (inactive)
9,O=C(Nc1nc2cc3c(cc2s1)OCO3)C1CCCCC1,39.8% (inactive)
10,CC(=O)Nc1nc2cc3c(cc2s1)OCCO3,4.89% (inactive)
11,CC(C)(C)C(=O)Nc1nc2cc3c(cc2s1)OCO3,-18.5% (inactive)
12,O=C(Nc1nc2cc3c(cc2s1)OCCO3)C1CCCCC1,-13.1% (inactive)
13,Nc1[nH]n(-c2ccccc2)c(=O)c1N=Nc1ccccc1,-8.67% (inactive)
14,CC(=O)Nc1cccc(-c2csc(Nc3ncccn3)n2)c1,4.47% (inactive)
15,COc1ccc(N(C(=O)c2ccc(S(=O)(=O)N3CCCC3)cc2)C2C=CS(=O)(=O)C2)cc1 (centres undefined),-4.95% (inactive)
16,N/C(=N\OC(=O)c1ccc2c(c1)OCO2)c1ccncc1,-0.949% (inactive)
17,N#Cc1cccc(NC(=O)COC(=O)Cn2nc(-c3ccccc3)oc2=O)c1,-7.49% (inactive)
18,CC1CC(O)C(C)CN1 (centres undefined),9.74% (inactive)
19,O=C(NC1CCCCC1)c1ccc2ccccc2c1,-2.43% (inactive)
20,CCc1ccccc1Nc1nc(N)nc(CSCC(=O)Nc2ccc(C)c(C)c2)n1,-11.2% (inactive)
21,O=c1[nH]c(-c2ccccc2)nnc1-c1ccccc1,-10.4% (inactive)
22,O=C(OCC(=O)c1ccc(Br)s1)c1ccc(O)cc1,-0.455% (inactive)
23,O=C(Nc1ccc(-c2nc3ccccc3o2)cc1)c1cccnc1,10.4% (inactive)
24,c1cncc(CNc2cccc(-c3nc4ccccc4[nH]3)c2)c1,6.83% [at 12 µM] (inactive)
25,Cc1ccc(-c2cc3nc(NCCc4ccncc4)n(C)c(=O)c3s2)cc1,-1.72% (inactive)

row,SMILES,"activity change, negative = cytotoxicity"
1,Cc1ccc(C(=O)Nc2ccc(N3CCCCC3)cc2)cc1,-5.53% (inactive)
2,O=C(Cc1ccccc1)Nc1ccc(N2CCCCC2)cc1,-10% (inactive)
3,COc1ccc(-c2cn3cccc(C)c3n2)cc1F,-15.3% (inactive)
4,COc1ccc(C2=Nc3ccccc3N(C(=O)c3ccc4ncccc4c3)C2C(=O)NC(C)(C)C)cc1 (centres undefined),-21.3% (inactive)
5,CN(C)c1ccc(N=Nc2ccc(S(N)(=O)=O)cc2)cc1,-4.4% (inactive)
6,Cc1cccc(/C=C/c2ccccc2)n1,5.81% (inactive)
7,COc1cc(/C=C/c2ccc3cccc(O)c3n2)cc(Cl)c1OC,-24.2% (inactive)
8,Cc1ccc2nc(/C=C/c3cccc(F)c3)ccc2c1,-21.2% (inactive)
9,CCNS(=O)(=O)c1ccc2nc(NC(=O)/C=C/c3cc(OC)c(OC)c(OC)c3)sc2c1,-1.13% (inactive)
10,Cc1cccc(NC(=O)Nc2ccc3c(c2)OCO3)n1,-21.1% (inactive)
11,O=C(NC1CCCC1)c1noc2c1CCCCC2,5.25% (inactive)
12,O=C(NC1CCCCCCC1)NC1CCCCC1,1.7% (inactive)
13,O=C(Nn1c(SCc2cccc([N+](=O)[O-])c2)nc2ccccc2c1=O)c1ccccc1,-5.38% (inactive)
14,O=C(Nc1ccc(N2CCCC2)cc1)c1cccc(Cl)c1,-16.3% (inactive)
15,Cc1ccc(Nc2cc(C)nc(-c3ccccc3O)n2)cc1,-4.25% (inactive)
16,Oc1ccccc1/C=N/Nc1cccc2cccnc12,-6.46% (inactive)
17,O=C(O)c1ccc(N/N=C/c2cccc3cccnc23)cc1,-16.7% (inactive)
18,COc1ccc(-c2cc3cc(OC)c(OC)cc3cn2)cc1,-3.55% (inactive)
19,COc1cccc(NC(=O)NCc2ccccn2)c1,0.982% (inactive)
20,Cc1cccc(-n2ncc3c(N4CCC(C)CC4)ncnc32)c1,0.798% (inactive)
21,Cc1nn(Cc2ccccc2Cl)c(Cl)c1C(=O)NCCc1ccccc1,1.52% (inactive)
22,CN(C)C(=O)c1ccc(-c2cc(C(F)(F)F)nn2C)s1,-17.9% (inactive)
23,O=C(COc1ccc(Cl)cc1)Nc1ncc([N+](=O)[O-])s1,-16.9% (inactive)
24,Cc1ccnc(NC(=O)c2ccc([N+](=O)[O-])s2)c1,-23.6% (inactive)
